Assay results from PubChem BioAssay (NCI).
Compounds without any hit were thinned out: in the full panel of roughly 79,000, 15% have a hit. Calls of active or inactive are those of the source. Cut-off read from the data, not from the text of the source: active = growth inhibition above about 70%; inactive = the rest.

How the values were obtained:
[1] = NCI Yeast Anticancer Drug Screen. Data for the rad50 strain (AID 155);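 note: 0% = growth of vehicle-only cultures of the same strain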; details: S. cerevisiae rad50 strain growth inhibition; at 50.0 µM; hits give high values
Procedure, shortened: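 DNA repair mutant yeast, compound exposure, growth read-out; inhibition is taken relative to vehicle.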

[2] = NCI Yeast Anticancer Drug Screen. Data for the mec2-1 strain (AID 157); details: S. cerevisiae mec2-1 strain, at 50.0 µM, hits give high values
Procedure, shortened: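 Test agents were screened against the mec2-1 yeast strain, with defined DNA repair or cell cycle alteration. Growth was scored as inhibition against vehicle-only controls.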

[3] = NCI Yeast Anticancer Drug Screen. Data for the sgs1 mgt1 strain (AID 161);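 note: 0% = growth of cultures given vehicle only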; details: S. cerevisiae sgs1 mgt1 strain, at 50.0 µM, hits give high values
Procedure, shortened: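 Test agents were incubated with a DNA-repair-mutant yeast strain. Growth was then read and compared against vehicle-treated controls.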

[4] = NCI Yeast Anticancer Drug Screen. Data for the cln2 rad14 strain (AID 165);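 note: 0% = growth equal to vehicle treated cultures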; details: S. cerevisiae cln2 rad14 strain, at 50.0 µM, hits give high values
Procedure, shortened: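 Growth of compound-exposed yeast (cln2 rad14 genotype) measured and expressed as inhibition relative to vehicle.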

[5] = NCI Yeast Anticancer Drug Screen. Data for the bub3 strain (AID 167); details: S. cerevisiae bub3 mutant strain, at 50.0 µM, hits give high values
Procedure, shortened: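 In this screen, a yeast mutant lacking normal mitotic checkpoint function is challenged with compound. Relative growth versus vehicle gives the inhibition value.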

[6] = NCI Yeast Anticancer Drug Screen. Data for the mlh1 rad18 strain (AID 175); details: S. cerevisiae mlh1 rad18 strain growth inhibition; at 50.0 µM; hits give high values
Procedure, shortened: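 In this whole-cell yeast screen, a strain with altered DNA damage repair is challenged with compound, and its growth is measured against matched vehicle-treated controls.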

Measured: growth inhibition

O=C1C=CC(=Nc2ccc(OC(=O)c3ccccc3)cc2)C=C1
inactive: [1] 9.9% | [2] -4.95% | [3] 1.45% | [4] -35% | [5] -3.8% | [6] 9.35%

O=C(NCc1ccccn1)c1ccccc1
inactive: [1] 17.5% | [2] 15.8% | [3] -4.45% | [4] -18.9% | [5] 17.1% | [6] 6.8%

O=C1C2CCOC2N=C2CCCN12 (configuration not stated)
inactive: [1] -1.85% | [2] 5.55% | [3] -3.55% | [4] 1.65% | [5] -5.3% | [6] -11.1%

COc1cc(/C=C/C(=O)N[C@@H]2C(=O)N3[C@@H]2SC(C)(C)[C@@H]3C(=O)O)ccc1O
inactive: [1] -7.45% | [2] -11.2% | [3] -7.9% | [4] -1.55% | [5] -15.2% | [6] 6.65%

Nc1cccc(C(F)(F)F)c1[N+](=O)[O-]
inactive: [1] -8.25% | [2] -28% | [3] -22.4% | [4] -23.4% | [5] -25.9% | [6] 18.1%

C[N+](C)(C)CCCCCC[N+](C)(C)C
inactive: [1] -31.8% | [2] -15.6% | [3] -22.9% | [4] -14.2% | [5] -31.7% | [6] -30.2%

CCc1cc2c(oc3c4ccccc4ccc23)c(=O)[nH]1
inactive: [1] -8.95% | [2] -12.6% | [3] -15.7% | [4] -14.3% | [5] -25.4% | [6] -7.55%

O=C1CS(=O)(=O)CN1c1ccc(Cl)c(Cl)c1
inactive: [1] -17.4% | [2] -3.35% | [3] -7.65% | [4] 6% | [5] 7% | [6] 3.6%

COc1ccc2c(c1)OC[C@@H]1c3cc(NC(=O)c4ccccc4)c(OC)cc3N(S(=O)(=O)c3ccccc3)[C@H]21
inactive: [1] -22.8% | [2] -6.4% | [3] -18.1% | [4] -3.3% | [5] 2.25% | [6] -2.25%

CC(=O)c1ccc2ccccc2c1O
inactive: [1] 2.6% | [2] -11.7% | [3] -25.5% | [4] -11.1% | [5] -3% | [6] -5.45%

Cc1nc(N)nc(C)c1N=Nc1ccccc1Br
inactive: [1] 2% | [2] 3.75% | [3] 2.35% | [4] -42.2% | [5] 5.35% | [6] -6.25%

CCCCC(CC)C(C(C)=O)N(C)C (configuration not stated)
inactive: [1] 33.1% | [2] -9.45% | [3] 13.1% | [4] 8.65% | [5] 4.45% | [6] 4.75%

CCCCCN(CCOC(=O)c1ccc([N+](=O)[O-])cc1)CCOC(=O)c1ccc([N+](=O)[O-])cc1
inactive: [1] 7.5% | [2] 4.7% | [3] 7.25% | [4] 7.8% | [5] -2.6% | [6] 7.45%

COc1cc(C2N3CCCN2CC3)cc(OC)c1OC (configuration not stated)
inactive: [1] -3.75% | [2] 0.35% | [3] -21.6% | [4] -3.5% | [5] -7.75% | [6] -2.55%

CC(C)OC(=O)Oc1ccc(Cl)cc1Cl
inactive: [1] 6.2% | [2] -19.1% | [3] 10.1% | [4] -47.2% | [5] -9.95% | [6] 3.45%

O=C(CCc1ccc(O)c(O)c1)NCCc1cc(O)cc(OCc2ccccc2)c1
inactive: [1] 9.45% | [2] -6.65% | [3] -10.6% | [4] -19.1% | [5] -44.3% | [6] -73.5%

CSc1ccc(OC(=O)Nc2ccc(Cl)c(Cl)c2)cc1C
active: [1] 95.3% | [2] 96.5% | [3] 96.9% | [4] 95% | [5] 94.7% | [6] 95.1%

COc1ccc(/C=C/c2cnc3ccccc3n2)cc1OC
inactive: [1] 28.8% | [2] -4.55% | [3] 58.4% | [4] 25.8% | [5] 45.4%
active: [6] 81%

Cc1ccc(C2CCC(C#N)=CN2C)cc1 (configuration not stated)
inactive: [1] 11.5% | [2] -0.25% | [3] 1.5% | [4] -39.4% | [5] -13% | [6] 3.6%

CCCCN(CCCC)CC(O)C=O (configuration not stated)
inactive: [1] -7.95% | [2] -3.95% | [3] -0.5% | [4] -4.85% | [5] -8.4% | [6] 2.95%

CC1CCCC2(CN=C(Nc3ccccc3)O2)C1 (configuration not stated)
inactive: [1] -13.7% | [2] -8.45% | [3] -7.05% | [4] -75% | [5] -10.1% | [6] -6.15%

O=C(NCc1ccc(Cl)c(Cl)c1)Nc1ccccc1F
inactive: [1] 11% | [2] 11.1% | [3] 6.1% | [4] 9.65% | [5] 20.4% | [6] 7.05%

CCOC(=O)c1c[nH]c(=S)[nH]c1=O
inactive: [1] 9.25% | [2] -8.4% | [3] 18.7% | [4] -15.1% | [5] -1.2% | [6] -10.8%

CCC1(C#CCN2C(=O)c3ccccc3C2=O)C=CC2(CC1)OCCO2 (configuration not stated)
inactive: [1] 10.2% | [2] 18.2% | [3] 26.2% | [4] 0.6% | [5] 2.5% | [6] 48.9%

Nc1cc(F)cc(C(F)(F)F)c1F
inactive: [1] 13.5% | [2] -32.3% | [3] -4.3% | [4] -12.2% | [5] -5.35% | [6] 18.6%

CN(C)S(=O)(=O)c1ccc(NC(=O)OC(C)(c2ccccc2)C2CCCCC2)cc1 (configuration not stated)
inactive: [1] 17.4% | [2] 2% | [3] 4.05% | [4] 7.75% | [5] 1.35% | [6] 4%

N#CCc1csc(-c2ccccc2)n1
inactive: [1] 26.6% | [2] 16.8% | [3] 6.2% | [4] 15.2% | [5] 1.55% | [6] 27%

O=C1C=C2CCCCCCCC(C1)C2 (configuration not stated)
inactive: [1] 11.8% | [2] 1.1% | [3] 2.25% | [4] -1.75% | [5] -1.15% | [6] 3.2%

Cc1cc(C)c(C)c(CN)c1C
inactive: [1] -20% | [2] -5.85% | [3] -9.35% | [4] 7.8% | [5] 13.7% | [6] -3%

CCOC(=O)c1ccc(NP(=O)(Nc2ccc(C(=O)OCC)cc2)c2ccc(N)cc2)cc1
inactive: [1] -5.65% | [2] -17.4% | [3] -2.25% | [4] -65.7% | [5] 0.85% | [6] 4.25%

COc1ccc(CC(N)C(=O)OC(C)C)cc1 (configuration not stated)
inactive: [1] -16.3% | [2] -12.3% | [3] -5.05% | [4] -36% | [5] 11% | [6] 1.4%

COc1ccc(Cc2c(O)ccc3ccccc23)cc1
active: [1] 98.6% | [2] 99.4% | [3] 99% | [4] 95.8% | [5] 98.3% | [6] 99.2%

c1c[nH]c(C2=NCCCCC2)c1
inactive: [1] 1.85% | [2] -6.95% | [3] 2.2% | [4] -3% | [5] -5.2% | [6] -29.1%

COC(=O)c1ccccc1NC(=O)Nc1ccc(F)c([N+](=O)[O-])c1
inactive: [1] 3.75% | [2] 22.9% | [3] 3.15% | [4] 0.85% | [5] 11.6% | [6] -10.9%

c1ccc(COC2C3COC(O3)C(OCc3ccccc3)C2OCc2ccccc2)cc1 (configuration not stated)
inactive: [1] 11.7% | [2] -1.7% | [3] 26.4% | [4] 3.2% | [5] 17.7% | [6] 22.4%

COC1CCC2CC3(CCC2(C)C1O)OCCO3 (configuration not stated)
inactive: [1] 1.25% | [2] 0.85% | [3] -1.45% | [4] -12.3% | [5] 26.1% | [6] -14.4%

CC(C)Sc1nc2ccc(NC(=O)/C=C/C(=O)O)cc2s1
inactive: [1] 18.9% | [2] 8.65% | [3] 4.95% | [4] 14.1% | [5] 13.7% | [6] 12.1%

CCCCCC(=O)N1CCCCC1CC (configuration not stated)
inactive: [1] -8.55% | [2] 7.15% | [3] -19.6% | [4] -10.1% | [5] -25.6% | [6] -28.1%

CCC1(C)C(=O)C(C)(CC)C1=O (configuration not stated)
inactive: [1] 23.6% | [2] 20.6% | [3] 21.4% | [4] 0.6% | [5] 20% | [6] 6.85%

COC(=O)c1c2c(cc3c1CC1(Cc4ccccc4C1)C3)CCC2
inactive: [1] 1.15% | [2] 11.6% | [3] 17% | [4] 0.6% | [5] 2.6% | [6] 18.6%

CCCCCCOC(=O)c1ccccn1
inactive: [1] -5.85% | [2] 1.7% | [3] 0.15% | [4] -91.6% | [5] 17.6% | [6] -26.6%

COc1ccc(NC(=O)C(=O)Cc2nc3ccc(C(=O)c4ccccc4)cc3[nH]c2=O)c([N+](=O)[O-])c1
inactive: [1] 36% | [2] 2.65% | [3] 12.7% | [4] 19.1% | [5] 11.8% | [6] 22.6%
